11 compounds from PubChem BioAssay (Tox21) can be followed below.

Each structure is given as a SMILES string. Results filed as inconclusive are left out. Activity calls are given as the source filed them. Unless noted, calls come from the whole dose curve; as a rule, active = well fitted curve in the direction sought with a large enough effect in the repeat runs; inconclusive = weak or mixed curves; inactive = no such curve, though single readings can be large; an effect the other way counts as inactive or inconclusive.

A short description of assay [1]: qHTS assay to identify small molecule antagonists of the glucocorticoid receptor (GR) signaling pathway - cell viability counter screen (AID 720693). Note: nearly all actives have a fitted effect of over 55% in size. For orientation: Quantitative high-throughput screening tests each substance at several concentrations.
A short description of assay [2]: qHTS assay for identifying genotoxic compounds that show differential cytotoxicity against isogenic chicken DT40 cell lines with known DNA damage response pathways - wild type cell line (AID 743012). Note: nearly all actives have a fitted effect of over 60% in size. Note: potency is the fitted concentration of half-maximal effect. Put shortly: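 Viability of DNA repair-proficient chicken DT40 cells was assessed by CellTiter-Glo luminescence following 40 h compound exposure at 37 C/5% CO2.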
A short description of assay [3]: qHTS assay for identifying genotoxic compounds that show differential cytotoxicity against isogenic chicken DT40 cell lines with known DNA damage response pathways - Rev3 mutant cell line (AID 743014). Note: nearly all actives have a fitted effect of over 55% in size. Note: potency is the fitted concentration of half-maximal effect.
The nature of assay [4]: qHTS assay for identifying genotoxic compounds that show differential cytotoxicity against isogenic chicken DT40 cell lines with known DNA damage response pathways - Rad54/Ku70 mutant cell line (AID 743015). Note: nearly all actives have a fitted effect of over 60% in size. Note: potency is the fitted concentration of half-maximal effect.
Assay [5] is described as follows: qHTS assay to identify small molecule antagonists of the androgen receptor (AR) signaling pathway - cell viability counter screen (AID 743033; note: nearly all actives have a fitted effect of over 45% in size).
The nature of assay [6]: qHTS assay to identify small molecule antagonists of the thyroid receptor (TR) signaling pathway - cell viability counter screen (AID 743064). Note: nearly all actives have a fitted effect of over 50% in size. Note: potency is the fitted concentration of half-maximal effect. In a few lines:
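GH3.TRE-Luc cells, 4 h pre-plating; cpd + T3 1 nM final; 37 °C 23.5 h; CellTiter-Fluor 30 min; fluorescence read.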

The nature of assay [7]: qHTS assay to identify small molecule antagonists of the thyroid receptor (TR) signaling pathway (AID 743065). Note: nearly all actives have a fitted effect of over 55% in size. Note: potency is the fitted concentration of half-maximal effect. In a few lines:
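GH3.TRE-Luc rat pituitary cells carrying two TR response elements driving luciferase were plated for 4 h, given compound plus 1 nM T3 (final), and incubated 23.5 h at 37 C. ONE-Glo luminescence measured reporter inhibition; CellTiter-Fluor fluorescence tracked cytotoxicity.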

Assay [8] has as its system thyroid hormone receptor (rat, GH3 cells). Kind of assay: qHTS assay to identify small molecule agonists of the thyroid receptor (TR) signaling pathway (AID 743066; calls by dose curve).
Assay [9] in a line: qHTS assay to identify small molecule antagonists of the estrogen receptor alpha (ER-alpha) signaling pathway - cell viability counter screen (AID 743074; calls by dose curve; note: nearly all actives have a fitted effect of over 45% in size).
A short description of assay [10]: qHTS assay to identify small molecule antagonists of the estrogen receptor alpha (ER-alpha) signaling pathway using the BG1 cell line - cell viability counter screen (AID 743081).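 Note: compound given together with 17beta-estradiol as the ER stimulus; series mostly up to about 70 µM; nearly all actives have a fitted effect of over 45% in size.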
The target in a further assay is Aromatase (Homo sapiens) (UniProt P11511). Kind of assay: qHTS assay to identify aromatase inhibitors (AID 743083). Note: nearly all actives have a fitted effect of over 55% in size. Note: potency is the fitted concentration of half-maximal effect.
Assay [11] is described as follows: qHTS assay to identify small molecule antagonists of the androgen receptor (AR) signaling pathway using the MDA cell line - cell viability counter screen (AID 743041; note: nearly all actives have a fitted effect of over 45% in size). Put shortly: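 qHTS viability read-out; MDA-kb2 AR-luc; R1881-stimulated; 16 h exposure at 37C, 0% CO2; CellTiter-Fluor, 30 min; fluorescence intensity.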
Assay [12] deals with Estrogen receptor (Homo sapiens) (UniProt P03372). Kind of assay: qHTS assay to identify small molecule antagonists of the estrogen receptor alpha (ER-alpha) signaling pathway (AID 743069; active = well fitted curve in the direction sought with a large enough effect in the signal ratio in the repeat runs, not every such curve was filed as active; the % refers to the signal ratio). In a few lines:
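Screening used a UAS-driven beta-lactamase reporter integrated into HEK293 cells expressing ER-alpha, stimulated with 17beta-estradiol alongside test compounds over 18 hr at 37C; signal came from LiveBLAzer B/G FRET fluorescence.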

For assay [13] the target is unchanged. Kind of assay: qHTS assay to identify small molecule agonists of the estrogen receptor alpha (ER-alpha) signaling pathway (AID 743075; calls by dose curve).
Assay [14] has the same target. Kind of assay: qHTS assay to identify small molecule agonists of the estrogen receptor alpha (ER-alpha) signaling pathway using the BG1 cell line (AID 743079). Note: nearly all actives have a fitted effect of over 20% in size.
A short description of assay [15]: qHTS assay to identify small molecule antagonists of the estrogen receptor alpha (ER-alpha) signaling pathway using the BG1 cell line (AID 743080; calls by dose curve;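 note: BG1 cells stimulated with 17beta-estradiol alongside compound; series mostly up to about 70 µM; nearly all actives have a fitted effect of over 25% in size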). Put shortly: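 Endogenous full-length ER-alpha in BG1-Luc-4E2 cells drives a stably integrated 4×ERE luciferase gene; compounds were tested against 17beta-estradiol over 21.5 h, with luminescence and multiplexed viability fluorescence recorded.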

Assay [16] has as its target Androgen receptor (Homo sapiens) (UniProt P10275). Kind of assay: qHTS assay to identify small molecule antagonists of the androgen receptor (AR) signaling pathway (AID 743035; active = well fitted inhibition curve with a large enough effect in the signal ratio in the repeat runs, not every such curve was filed as active; the % refers to the signal ratio). In a few lines:
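Reporter HEK293 cells were exposed to compounds and R1881 overnight (16 h, 37C); beta-lactamase activity was then quantified by FRET fluorescence.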

The target is the same in assay [17]. Kind of assay: qHTS assay to identify small molecule agonists of the androgen receptor (AR) signaling pathway (AID 743036; active = well fitted activation curve with a large enough effect in the signal ratio in the repeat runs, with a control signal flat, not every such curve was filed as active; the % refers to the signal ratio). Put shortly:
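AR-bla HEK293 cells, 2,000/well; 4 h preincubation 37C/5% CO2; compound (DMSO) 16 h at 37C; LiveBLAzer B/G FRET substrate 2 h RT; fluorescence intensity read-out.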

For assay [18] the target is unchanged. Kind of assay: qHTS assay to identify small molecule agonists of the androgen receptor (AR) signaling pathway using the MDA cell line (AID 743040; note: nearly all actives have a fitted effect of over 20% in size). Put shortly: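 Agonist activity is measured as luciferase luminescence in human MDA-kb2 cells whose MMTV reporter responds to both AR and GR. Compounds in DMSO incubate 16 h at 37C, 0% CO2, and ONE-Glo is read after 30 min.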

The target is the same in assay [19]. Kind of assay: qHTS assay to identify small molecule antagonists of the androgen receptor (AR) signaling pathway using the MDA cell line (AID 743042; note: nearly all actives have a fitted effect of over 55% in size). In a few lines:
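MDA-kb2 cells (human breast carcinoma, stably carrying an MMTV-luciferase reporter responsive to AR and GR) were plated at 3,000 cells/well and preincubated 5 hr at 37C, then given compound plus R1881 agonist for 16 h. ONE-Glo luminescence was read.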

Chain of Estrogen receptor (Homo sapiens) (P03372 whole entry, looked up): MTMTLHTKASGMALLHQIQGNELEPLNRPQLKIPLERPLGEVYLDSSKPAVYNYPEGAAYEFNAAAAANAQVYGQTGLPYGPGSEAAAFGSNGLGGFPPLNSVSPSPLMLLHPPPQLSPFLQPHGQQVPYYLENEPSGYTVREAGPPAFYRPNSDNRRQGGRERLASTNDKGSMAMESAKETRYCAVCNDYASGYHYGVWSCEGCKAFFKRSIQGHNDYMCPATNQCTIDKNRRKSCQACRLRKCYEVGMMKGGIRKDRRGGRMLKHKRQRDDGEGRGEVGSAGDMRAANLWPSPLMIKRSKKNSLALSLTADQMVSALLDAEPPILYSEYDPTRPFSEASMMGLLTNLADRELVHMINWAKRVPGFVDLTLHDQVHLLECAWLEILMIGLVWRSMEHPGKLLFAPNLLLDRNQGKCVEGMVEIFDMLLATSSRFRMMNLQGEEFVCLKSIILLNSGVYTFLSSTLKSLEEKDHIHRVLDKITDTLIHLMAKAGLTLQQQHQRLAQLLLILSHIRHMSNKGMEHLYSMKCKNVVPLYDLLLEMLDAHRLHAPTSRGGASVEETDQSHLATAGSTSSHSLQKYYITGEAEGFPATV
Chain of Androgen receptor (Homo sapiens) (P10275 whole entry, looked up): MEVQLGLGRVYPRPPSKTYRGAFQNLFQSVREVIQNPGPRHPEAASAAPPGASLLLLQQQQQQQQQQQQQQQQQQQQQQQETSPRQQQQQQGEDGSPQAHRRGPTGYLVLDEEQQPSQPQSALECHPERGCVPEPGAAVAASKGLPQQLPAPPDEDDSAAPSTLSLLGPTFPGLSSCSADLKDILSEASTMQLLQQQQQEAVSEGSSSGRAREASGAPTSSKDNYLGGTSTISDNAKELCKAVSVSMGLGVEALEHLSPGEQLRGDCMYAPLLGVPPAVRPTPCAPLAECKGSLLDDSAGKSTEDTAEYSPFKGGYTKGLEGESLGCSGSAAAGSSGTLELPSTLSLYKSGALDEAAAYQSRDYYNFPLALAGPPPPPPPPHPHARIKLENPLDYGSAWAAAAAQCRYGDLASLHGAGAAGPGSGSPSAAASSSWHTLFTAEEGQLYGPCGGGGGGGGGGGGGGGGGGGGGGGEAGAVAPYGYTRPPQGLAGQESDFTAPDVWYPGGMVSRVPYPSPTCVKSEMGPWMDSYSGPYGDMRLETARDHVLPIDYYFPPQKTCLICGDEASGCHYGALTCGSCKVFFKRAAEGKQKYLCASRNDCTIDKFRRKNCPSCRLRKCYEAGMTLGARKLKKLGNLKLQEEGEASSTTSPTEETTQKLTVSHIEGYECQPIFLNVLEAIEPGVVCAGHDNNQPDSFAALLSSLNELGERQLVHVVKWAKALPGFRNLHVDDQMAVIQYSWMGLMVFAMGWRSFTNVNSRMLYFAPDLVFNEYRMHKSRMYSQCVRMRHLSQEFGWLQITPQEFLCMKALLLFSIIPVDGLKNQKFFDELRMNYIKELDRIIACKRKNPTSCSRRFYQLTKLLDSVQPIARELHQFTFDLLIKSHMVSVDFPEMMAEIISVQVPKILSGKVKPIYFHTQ
Chain of Aromatase (Homo sapiens) (P11511 whole entry, looked up): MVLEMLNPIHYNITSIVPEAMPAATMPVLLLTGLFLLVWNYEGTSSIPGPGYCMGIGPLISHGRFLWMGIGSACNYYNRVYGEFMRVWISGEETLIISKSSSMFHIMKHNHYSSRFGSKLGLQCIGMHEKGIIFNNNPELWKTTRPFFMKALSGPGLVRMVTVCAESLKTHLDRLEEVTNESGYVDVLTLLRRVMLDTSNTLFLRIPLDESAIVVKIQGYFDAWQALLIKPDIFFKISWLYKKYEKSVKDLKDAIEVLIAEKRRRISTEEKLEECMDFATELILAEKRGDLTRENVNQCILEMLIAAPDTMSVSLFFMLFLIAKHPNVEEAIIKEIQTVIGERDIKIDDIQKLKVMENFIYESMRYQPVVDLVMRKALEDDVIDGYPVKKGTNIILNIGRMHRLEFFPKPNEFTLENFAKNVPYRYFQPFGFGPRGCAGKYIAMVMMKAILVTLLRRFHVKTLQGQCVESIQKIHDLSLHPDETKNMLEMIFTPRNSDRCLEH

In the case of `C#CC(C)(O)CC(C)C` (stereo unspecified), the call in [1], in assay [5], in [9] and in [10] was inactive. Also, the Potency entry in [2], in assay [3], in [4], in assay [6], in [7] and in assay [8] was “inactive” each time. The Potency entry with Aromatase (Homo sapiens) was “inactive”.
Regarding `C=C(C)[C@@H]1CCC2=CC(=O)C[C@@H](C)[C@]2(C)C1`, the call in assay [1], in [5], in assay [9] and in assay [10] was inactive. For the same compound, the Potency result in assay [2], in assay [3], in [4], in [11], in [8] and in assay [12] was “inactive” in each case. Besides, the Potency result in assay [13], in [14] and in [15] was “inactive” each time.
Turning to `COC(=O)C1=C(C)NC(C)=C(C(=O)OCC(C)=O)C1c1ccccc1[N+](=O)[O-]` (stereo unspecified), the result in assay [1] and in assay [9] was inactive. The Potency is 5.96 µM (active) in assay [2]; 11.9 µM (active) in [3]; 10.6 µM (active) in [4]; 8.41 µM (active) in assay [6]; 7.5 µM (active) in assay [7]; 26.6 µM (active) with Aromatase (Homo sapiens). Besides, the Potency result in assay [13] and in [14] was “inactive” throughout.
As to `C=C(C)[C@H]1CC=C(C)CC1`, the outcome in assay [1], in assay [5], in [9] and in [10] was inactive. Besides, the Potency result in assay [2], in assay [3], in assay [4], in [11], in assay [12] and in [13] was “inactive” throughout. For the same compound, the Potency entry (in [14]; in assay [15]; with Aromatase (Homo sapiens)) was “inactive” throughout.
Regarding `C[C@H](O)C(=O)Nc1c(I)c(C(=O)NC(CO)CO)c(I)c(C(=O)NC(CO)CO)c1I`, the compound was called inactive in assay [1], in assay [9] and in [10]. The Potency result in assay [2], in assay [3], in [4], in assay [11], in assay [6] and in assay [7] was “inactive” throughout. The Potency entry (in assay [8]; in [12]; in assay [13]; in assay [14]; with Aromatase (Homo sapiens)) was “inactive” each time.
In the case of `CCN1CCN(c2cc3c(cc2F)c(=O)c(C(=O)O)cn3C2CC2)CC1`, the call in [1], in assay [5], in assay [17], in [19], in assay [9] and in assay [10] was inactive. Besides, the Potency result in assay [2], in assay [3], in [16], in [18], in assay [6] and in assay [7] was “inactive” each time. Moreover, the Potency result (in [8]; with Aromatase (Homo sapiens)) was “inactive” each time.
Turning to `C#CC(O)C(CC)CCCC` (stereo unspecified), the outcome in assay [1], in assay [5], in assay [17], in assay [19], in assay [9] and in assay [10] was inactive. Moreover, the Potency result in assay [3], in [4], in [16], in assay [18], in assay [11] and in assay [6] was “inactive” in each case. Further, the Potency entry (in assay [7]; in assay [8]; with Aromatase (Homo sapiens)) was “inactive” throughout.
Regarding `Cc1nccn1CC1CCc2c(c3ccccc3n2C)C1=O` (stereo unspecified), the result in assay [1], in assay [5], in assay [9] and in [10] was inactive. Further, the Potency entry in assay [2], in assay [3], in assay [4], in assay [11], in assay [8] and in assay [12] was “inactive” each time. Besides, the Potency entry (in assay [13]; in assay [14]; in assay [15]; in the assay with Aromatase (Homo sapiens)) was “inactive” in each case.
As to `Fc1ccccc1-c1ccccc1`, the result in [1], in assay [5], in [9] and in assay [10] was inactive. The Potency result in assay [3], in assay [4], in assay [11], in [6], in assay [7] and in assay [8] was “inactive” in each case. Further, the Potency result (in [12]; in [13]; in assay [14]; in [15]; with Aromatase (Homo sapiens)) was “inactive” in each case.
With `C=C(C)C(=O)NCCC[N+](C)(C)C`, the result in [1], in assay [5] and in assay [10] was inactive. Further, the Potency entry in [3], in assay [4], in assay [11], in assay [7], in assay [8] and in assay [12] was “inactive” throughout. Besides, the Potency entry (in assay [13]; in assay [14]; in [15]; in the assay with Aromatase (Homo sapiens)) was “inactive” throughout.
`c1ccc(SCCSc2ccccc2)cc1`: the result in assay [1], in assay [5], in assay [17], in [19] and in assay [10] was inactive. The Potency result in [3], in assay [4], in [16], in assay [18], in assay [11] and in [6] was “inactive” throughout. Also, the Potency result (in [7]; in [8]; in the assay with Aromatase (Homo sapiens)) was “inactive” each time.
